# Test results: publication PMC7819943, “Rice protein-binding microarrays: a tool to detect cis-acting elements near promoter regions in rice”
# Over roughly 68,000 sequences, “fluorescence intensity (a.u.)” has its median near 9,100; the highest 2% begin near 16,000. Many of the other results were omitted from the sample, so the highest values are more common in it than they were.
# Molecular target: OsWRKY34 (Oryza sativa, UniProt Q0JBA9 1-250)
# Test: protein-binding microarray (RPBM); PBS, 2% BSA, 51.3 ng/ul salmon testes DNA, 50 uM zinc acetate, 200 nM TF, 25 C, 1 h; high values mean tight binding
# Conditions: protein: recombinant; tags: N-terminal polyhistidine and DsRed monomer fusion (pET32a); label: CyDye5-dUTP incorporated in the synthesized complementary strand; 3' TTTTT single-stranded linker to array surface; dsDNA, one strand shown
# In short: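 An Axon 4000B scanner gave the binding signal as per-feature fluorescence intensity in arbitrary units. This followed washing of a custom Agilent array that had been incubated for 1 h at 25 °C with 200 nM protein in PBS, 2% BSA, salmon testes DNA and 50 µM zinc acetate. The proteins were transcription factors fused at the N-terminus to polyhistidine and DsRed, expressed in E. coli BL21-CodonPlus and purified on Ni–NTA.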
# OsWRKY34, sequence (Q0JBA9 entry or part of it): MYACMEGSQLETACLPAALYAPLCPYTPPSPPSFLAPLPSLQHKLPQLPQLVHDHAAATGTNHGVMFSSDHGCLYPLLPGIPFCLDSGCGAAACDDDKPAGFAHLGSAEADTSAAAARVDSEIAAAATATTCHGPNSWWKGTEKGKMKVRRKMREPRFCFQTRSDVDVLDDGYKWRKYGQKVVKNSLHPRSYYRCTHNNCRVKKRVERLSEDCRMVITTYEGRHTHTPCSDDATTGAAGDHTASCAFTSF
row,Sequence,binding signal
1,GGAGTTTGGTTGGTTGGTGGTGTTCTTGACGGGGCATGGACGGAGTCACCTAGTGCAG,31200 fluorescence intensity (a.u.)
2,GTGCTAAAAAGTCAACGGTGTCAAATATTTAGAAATGAAGCGGAGTCACCTAGTGCAG,21200 fluorescence intensity (a.u.)
3,TCCCGCTTCTCCTCCGTCGCTCTCCGCCGCCGCCGCCACCCGGAGTCACCTAGTGCAG,10200 fluorescence intensity (a.u.)
4,CCTCGACCTCTCGCTACTCCAGGCGCCGCCCCATCAGATGCGGAGTCACCTAGTGCAG,8200 fluorescence intensity (a.u.)
5,TATTCCTTTCATTGGGTTTGTGCGGGATGGCTGGTTGGTGCGGAGTCACCTAGTGCAG,18100 fluorescence intensity (a.u.)
6,CTGACCACCAACAGGGTCACTGTCGCGTTTGCTCGATACTCGGAGTCACCTAGTGCAG,9920 fluorescence intensity (a.u.)
7,ATTCTAGTAGTAGTTGTTTATCTTTGTTCTGTTGTTTCTTCGGAGTCACCTAGTGCAG,8520 fluorescence intensity (a.u.)
8,GCCGGTCTCCTCCCCGCCACCGCCGCCGCCGCCGCCAATGCGGAGTCACCTAGTGCAG,8650 fluorescence intensity (a.u.)
9,CCTCCGCTCCTAAATATTTGACACCGCTGACTTTTTAAAACGGAGTCACCTAGTGCAG,11100 fluorescence intensity (a.u.)
10,TGAGTCCTTACCTCTCTCTCTCCAATGTTCGTCTGCGGCACGGAGTCACCTAGTGCAG,8390 fluorescence intensity (a.u.)
11,CTCGGGAGAGGGGAGGCGTAGATTCTTCTGTTGCTTCAGTCGGAGTCACCTAGTGCAG,10300 fluorescence intensity (a.u.)
12,ACTTTATTACACACATAAACTTTCAACTTTACCGTCACATCGGAGTCACCTAGTGCAG,9420 fluorescence intensity (a.u.)
13,GGACGGAGGGGCGGGGTGCGACGCGGACGGCGGCGGCGGGCGGAGTCACCTAGTGCAG,13500 fluorescence intensity (a.u.)
14,AAACGTCAAAAGACTCAAAACCCAAAACCCGCGTGCTGACCGGAGTCACCTAGTGCAG,8030 fluorescence intensity (a.u.)
15,AGATATACCGTTGTTGCATTTCACCTTAAAATATTTCCAACGGAGTCACCTAGTGCAG,8550 fluorescence intensity (a.u.)
16,GAGTGACATTTGGGGTGGTTTTTGCAATTTTCTCTAAATTCGGAGTCACCTAGTGCAG,13000 fluorescence intensity (a.u.)
17,TTTCTTAGCTATGTCCTAATTTATTACTGTGCATGTTTCTCGGAGTCACCTAGTGCAG,10900 fluorescence intensity (a.u.)
18,TTCTCCACCGCCGCCACCACCACCTCGCCTGGCCGGCCTCCGGAGTCACCTAGTGCAG,18000 fluorescence intensity (a.u.)
19,AGGCTATCGTATGACTTTCTTCTGCTTTCATTTGTGTTCACGGAGTCACCTAGTGCAG,15300 fluorescence intensity (a.u.)
20,TTTCCACCGTTTGGCGTTTGGGTAGGGTTGGGATGGGATGCGGAGTCACCTAGTGCAG,17200 fluorescence intensity (a.u.)
21,GATTCATCTTGCCCTCAAAGTTTCCTGCTTTGTTTGATCACGGAGTCACCTAGTGCAG,9520 fluorescence intensity (a.u.)

row,Sequence,binding signal
1,ACCACTTAATCTTTATCTTTGTTAGATTCATTACTACTATCGGAGTCACCTAGTGCAG,8310 fluorescence intensity (a.u.)
2,GGAGGTGGGGAGGGGAGGAGAGGGGAAGAAGGAAGAAAAACGGAGTCACCTAGTGCAG,13300 fluorescence intensity (a.u.)
3,GGTGGGTAGTTTTCTGCGTTTTCTTTTGTATTTTTGGTTGCGGAGTCACCTAGTGCAG,11500 fluorescence intensity (a.u.)
4,GTTGCCCTTTTGCTCCTGTTGTCTTCTCCGCTCCTGTCGTCGGAGTCACCTAGTGCAG,9800 fluorescence intensity (a.u.)
5,CTCTCTTCTTTTTATCTTATTCATATGTATTTATAGCTGACGGAGTCACCTAGTGCAG,10500 fluorescence intensity (a.u.)
6,GAGGGGAGGGGTTTGGTTTGCTTGGACACTTTGGTTTGGTCGGAGTCACCTAGTGCAG,20100 fluorescence intensity (a.u.)
7,GGCGGCGCGGGTTTAGCGGGATGGGGAGGCGGCGAGTGGCCGGAGTCACCTAGTGCAG,8140 fluorescence intensity (a.u.)
8,CCTCCTTTCCTAAATATTTGACGCCGTTGACTTTTTTAAACGGAGTCACCTAGTGCAG,13500 fluorescence intensity (a.u.)
9,CGCTGACCACGTTGACCATCTTCCATTTCTTCCCCTCGCCCGGAGTCACCTAGTGCAG,18600 fluorescence intensity (a.u.)
10,TTATACCACCGGATGCTGACACCATTCATCCGCTCTTCCTCGGAGTCACCTAGTGCAG,10700 fluorescence intensity (a.u.)
11,GTCCCTAAATATTTGACGCCGTTGACTTTTTTAAACATGTCGGAGTCACCTAGTGCAG,28500 fluorescence intensity (a.u.)
12,CCGCCGCCCACCTCATGCCTTGCGCGGTGCCCGTGAGAGACGGAGTCACCTAGTGCAG,8250 fluorescence intensity (a.u.)
13,CTCGAACCACTGACCATCCCGTCCACACTGCACCGCGCTACGGAGTCACCTAGTGCAG,8260 fluorescence intensity (a.u.)
14,GGCTTTTATGGGGCGGGCTTTCTTTGGTCAATGGTCACTACGGAGTCACCTAGTGCAG,32200 fluorescence intensity (a.u.)
15,CGTTTGACCGTTCGTCTTATTTGAAAATTTTTTATGCTTACGGAGTCACCTAGTGCAG,10100 fluorescence intensity (a.u.)
16,CCCCAGCCCAGTTGGGCCCAAACTGTCCATTCCAGCCATCCGGAGTCACCTAGTGCAG,8330 fluorescence intensity (a.u.)
17,TACATGTGGGTCCCATGGGTTTTATTATCTTTTTCGGATCCGGAGTCACCTAGTGCAG,9360 fluorescence intensity (a.u.)
18,CACATGCTTATACCGTTCGTGCTGGAGTTCCTGATCGATGCGGAGTCACCTAGTGCAG,8070 fluorescence intensity (a.u.)
19,CGCTCACTCGTCTCCTCTCGGTTTCTTTCTCTCTCTCTCTCGGAGTCACCTAGTGCAG,8160 fluorescence intensity (a.u.)
20,TCCTCTTGCAATCATTCACTCTCCTTGCTCGATTCTATAACGGAGTCACCTAGTGCAG,11300 fluorescence intensity (a.u.)
21,TTTAAGTTTGTTTGGTTGTGGGTTATAGGCTCTATTTCAACGGAGTCACCTAGTGCAG,12000 fluorescence intensity (a.u.)

row,Sequence,binding signal
1,ATGGTGGGCTGTGGGTGCATGGTTTTGCTGGTCGCACCCACGGAGTCACCTAGTGCAG,11100 fluorescence intensity (a.u.)
2,GCAGCGCTCGTCTCTCTCTGTCTCTCCACTCTCTTCTCTCCGGAGTCACCTAGTGCAG,10100 fluorescence intensity (a.u.)
3,CTGATTTGCGGGTTCCACATGGATTTTATTTTTTTGTTTCCGGAGTCACCTAGTGCAG,11400 fluorescence intensity (a.u.)
4,GTATAGGGGAGAGGGTGGGCGGGTGATCACTGGGTGGGTGCGGAGTCACCTAGTGCAG,12200 fluorescence intensity (a.u.)
5,CGTACTATAATTTTGTCATTCCTGTTGAAATTTTATAATTCGGAGTCACCTAGTGCAG,9340 fluorescence intensity (a.u.)
6,ATGATGCCGTTGACTTTTTGAACAACGTTTGACTATTCGTCGGAGTCACCTAGTGCAG,32600 fluorescence intensity (a.u.)
7,TTTCCGTACTAAATTTTGTTCATTCGTTTTATTTATTTTTCGGAGTCACCTAGTGCAG,17100 fluorescence intensity (a.u.)
8,TATTTACTTTATTTCCTCCATTTATGTCGTTTTAGTTTTGCGGAGTCACCTAGTGCAG,9590 fluorescence intensity (a.u.)
9,GCCGTCGCCGTCGCCGTCCTCCTCGTTGTCGTTGTCGTCGCGGAGTCACCTAGTGCAG,9000 fluorescence intensity (a.u.)
10,TATACGACGCCGTTGACTTTTTAAGATACGTTAGACCATTCGGAGTCACCTAGTGCAG,20300 fluorescence intensity (a.u.)
11,AATTCTTTTGTCGTATTATCCTATCTACTTCCACTTATAACGGAGTCACCTAGTGCAG,8560 fluorescence intensity (a.u.)
12,GGGTATAAAGTCACTCTATTCGTTCTCACCGTTTTTTCGGCGGAGTCACCTAGTGCAG,8150 fluorescence intensity (a.u.)
13,CTCACTCCTGGCGCCGGTGACCTCTCTGCCACTCCACCGGCGGAGTCACCTAGTGCAG,8550 fluorescence intensity (a.u.)
14,AGATACATACGCCCACCCGCCGCGCCCACTTCCGTCCAAACGGAGTCACCTAGTGCAG,8490 fluorescence intensity (a.u.)
15,CCTCCGTCCCTAAATATTCGACGCCGTTGACTTTTTTAAACGGAGTCACCTAGTGCAG,21700 fluorescence intensity (a.u.)
16,TAATTCATGGTTGGTTTTTAATTATATTTCCCTCCTTAAACGGAGTCACCTAGTGCAG,9580 fluorescence intensity (a.u.)
17,CTGATGTCTGAACGACTGTACCCGACGTTGTTGATTGCTTCGGAGTCACCTAGTGCAG,9820 fluorescence intensity (a.u.)
18,GACACACGATTTCTTAAGGCTCATACTTTATGCTTGTCTACGGAGTCACCTAGTGCAG,11300 fluorescence intensity (a.u.)
19,AATCTACAAGATATATAACTAGATGTGTGGTGGGTTGAAACGGAGTCACCTAGTGCAG,8280 fluorescence intensity (a.u.)
20,ACACGCCCGCCCGCCGCCTCCACCGTCTCCGCTCGCCGCGCGGAGTCACCTAGTGCAG,10500 fluorescence intensity (a.u.)
21,CTGTTCCATTTCTCCTTGTTGCATCAGTAACTCCAAACCACGGAGTCACCTAGTGCAG,12200 fluorescence intensity (a.u.)

row,Sequence,binding signal
1,CGTTTGTTGGGTGCGGCGGGCGGGGAGGAGCTCGTGAATGCGGAGTCACCTAGTGCAG,19600 fluorescence intensity (a.u.)
2,CTAATCCCCTCTAGCTAGCCTCTTTTTTCTCCATTTGTTTCGGAGTCACCTAGTGCAG,11100 fluorescence intensity (a.u.)
3,TTGAGTTGTGTTCTTGGTTGGGGAGGAGGAGGAGGAGATGCGGAGTCACCTAGTGCAG,15100 fluorescence intensity (a.u.)
4,ATTTTTTAAGTGTACGTTGTTGTTGACTTTTTTTATTAACCGGAGTCACCTAGTGCAG,14400 fluorescence intensity (a.u.)
5,CCTTCTATTTTTCCGTCACATCAAATGTTTGGACACATGTCGGAGTCACCTAGTGCAG,9670 fluorescence intensity (a.u.)
6,CCCACCAGGCCACCAAACTCTCTCGGGCCGAAACGGTCAACGGAGTCACCTAGTGCAG,8380 fluorescence intensity (a.u.)
7,CGACTTTGTTTTACCATTGTTTTTTTTGTCTTGTTTTAGTCGGAGTCACCTAGTGCAG,10600 fluorescence intensity (a.u.)
8,GCCAGACCGCCACCGTCCGTTTCCACAACCGTGCCAGTGCCGGAGTCACCTAGTGCAG,10700 fluorescence intensity (a.u.)
9,GCCCCATCCACCGCACCACACGTCTCTTTTTTTCGCGACTCGGAGTCACCTAGTGCAG,14600 fluorescence intensity (a.u.)
10,AACGGTTGCAGCTCTAATTGAGGGCTTTGTTTAGTTCATGCGGAGTCACCTAGTGCAG,8640 fluorescence intensity (a.u.)
11,AATGTGGGAGAAGGGGAGGAGAGAGGGGAGGGGAGGGGACCGGAGTCACCTAGTGCAG,16500 fluorescence intensity (a.u.)
12,CGCCACCGTCCTGCTCACCGGCGTTCCGCCGGAACGACTTCGGAGTCACCTAGTGCAG,9640 fluorescence intensity (a.u.)
13,TGATAGTGGTGGGGTGGTATTGGTCCTAGCTTTGTACTCCCGGAGTCACCTAGTGCAG,18700 fluorescence intensity (a.u.)
14,TCGTCGGCGTCGCGTTCACGGCCGCCGTGGCCGTGGCCGTCGGAGTCACCTAGTGCAG,16500 fluorescence intensity (a.u.)
15,GATGTGCCAATGGTTTCTTTCTCTTTCTTTCTCTTTAAAACGGAGTCACCTAGTGCAG,8910 fluorescence intensity (a.u.)
16,ACCCGCTTCTCGTCTCCTCGTCTCCTCGTTCGTCTCTCGCCGGAGTCACCTAGTGCAG,18000 fluorescence intensity (a.u.)
17,TCTCTCTCTCTCTCTCTTCTCTTCTCTTTGTTTTCTTGTTCGGAGTCACCTAGTGCAG,9940 fluorescence intensity (a.u.)
18,CATGTAATTCTCTTCACTTTTGCTTGTTTGGGTTGTGAAACGGAGTCACCTAGTGCAG,10100 fluorescence intensity (a.u.)
19,TTTTCCAAACTTCCAACTTTCTATCACATCAAACCTTTCACGGAGTCACCTAGTGCAG,8100 fluorescence intensity (a.u.)
20,TCCTTGTGCCCACTTCTAGCTAGCTTCCAAGTTCCAACCACGGAGTCACCTAGTGCAG,13700 fluorescence intensity (a.u.)
21,AGCGTCGCTGCCATCATCGCCGTCGCGTCGCTCGTCGCCGCGGAGTCACCTAGTGCAG,8220 fluorescence intensity (a.u.)
